Data from PubChem BioAssay AID1272365 (Small Molecule Screening Facility, UW Madison, 2020).
Values joined by “and” are separate entries in the source; they are usually repeats but may differ in a detail not shown here. Identical values can stand only once. Screen size: about 430,000 compounds; about 2,600 (0.6%) were called active. Rule as the data show it: active = inhibition mostly above about 37% (no sharp cut-off); inactive = mostly below about 20%. The sample as a whole holds a higher share of actives than the screen did.

Tested on: PriA–SSB C-terminal tail interaction (Klebsiella pneumoniae)
Test: inhibitors of Klebsiella pneumoniae PriA binding to SSB C-terminal tail, primary screen, biochemical, AlphaScreen (AID 1272365);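 also: plate controls were negative control peptide for no effect and reference peptide for full effect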
Settings: AlphaScreen SSBct-PriA binding, biotinylated peptide; at 33 µM, stronger effect = higher value

| Structure (SMILES) | inhibition |
| --- | --- |
| O=C(NC[C@H]1CCCN1c1ccccc1)c1cc(-c2ccco2)[nH]n1 | 47% (active) |
| CCOC(=O)c1c(NC(=O)c2c(F)cccc2F)sc2c1CCN(C(=O)OCC)C2 | -7% (inactive) and -12% (inactive) |
| c1ccc(-c2ccc(-c3csc4ncnc(N5CCCCCC5)c34)cc2)cc1 | -3% (inactive) |
| CCCCn1c(NS(=O)(=O)c2ccc(Cl)cc2)c(S(=O)(=O)c2ccc(C)cc2)c2nc3ccccc3nc21 | 54.8% (inactive) |
| Cc1cccc(-n2cnc(C(=O)Nc3cccnc3)c2)n1 | -12.9% (inactive) |
| COc1ccc(S(=O)(=O)NCCn2nc(-c3ccncc3)ccc2=O)cc1F | -6% (inactive) |
| COc1c2ccc(C(=O)NCC3CCCN3c3nc4ccccc4o3)cc2nn1C (stereo not drawn) | -11% (inactive) |
| O=C(Nc1ccc(OC(F)(F)F)cc1)C(=O)Nc1ccccc1[N+](=O)[O-] | 4% (inactive) |
| NC(=O)C1CCN(C(=O)N[C@H]2CC(=O)N(c3ccc(F)cc3)C2)CC1 | 2% (inactive) |
| Cn1ccc(C(=O)Nc2ccc(F)cc2)n1 | 8% (inactive) |
| O=C(Cc1nnc(-c2ccc3ncccc3c2)o1)NCc1ccc(Cl)cc1 | 2% (inactive) |
| CCOC(=O)CSc1ncc(-c2ccc(OC)cc2)n1-c1ccccc1C | 53% (active) |
| O=C(COc1ccccc1[N+](=O)[O-])NC1CC1 | -0.67% (inactive) |
| CN(C)CC#CCNC(=O)c1c(F)cccc1Cl | -2% (inactive) |
| O=C(c1ccc(N2CCCCC2)nn1)N(Cc1ccccc1)c1ccccn1 | -19% (inactive) |
| O=C(NNC(=S)Nc1ccccc1)c1cccc(S(=O)(=O)N2CCOCC2)c1 | -5.79% (inactive) |
| CC(C)(CC(=O)NCc1ccc(F)cc1)CC1=NS(=O)(=O)c2ccccc2N1 | -14% (inactive) |
| COc1ccc(N2CCN(c3ccc([N+](=O)[O-])nc3)CC2)cc1 | 3.99% (inactive) |
| CCOc1cc(C=NNC(=O)c2cccc(S(=O)(=O)N3CCOCC3)c2)ccc1OCC(=O)N(C)C | -12.5% (inactive) |
| N#C/C(=C\N1CCC(C(N)=O)CC1)C(=O)NCCc1ccccc1 | -13% (inactive) |
| O=C(c1cc(Cl)sc1Cl)N(CC1CCCO1)c1nc2c(F)cc(F)cc2s1 (stereo not drawn) | -20% (inactive) |
| CC1(C)N=C(SCC(=O)Nc2ccc(Br)cc2)C(c2ccccc2)=N1 | -5% (inactive) |
| Cc1ccccc1C(=O)NCC(c1ccco1)N1CCc2ccccc21 (stereo not drawn) | -7.16% (inactive) |
| Cc1ccc(-c2cc3c(=O)n(CC(=O)Nc4ccc5c(c4)OCO5)ncn3n2)cc1C | -17% (inactive) |

| Structure (SMILES) | inhibition |
| --- | --- |
| CCN(CC)CCC(c1ccc2c(c1)OCO2)c1c(OC)cc(OC)c2c(-c3ccccc3)cc(=O)oc12 (stereo not drawn) | 24.5% (inactive) |
| O=C(NCc1cccs1)NCc1cccnc1-c1ccsc1 | -6% (inactive) |
| Cc1ccc(C(=O)Oc2ccc(C(=S)N3CCOCC3)cc2)cc1 | -12.7% (inactive) |
| COc1ccc(Br)c(C(=O)NCCCc2cnoc2)c1 | 4% (inactive) |
| Oc1c(CN2CCOCC2)ccc(CN2CCOCC2)c1O | -7.99% (inactive) |
| Cc1nc(N2CCCC2)nc(C)c1NC(=O)c1cccc(Cl)c1 | -6% (inactive) |
| Cn1ccnc1SCC1CCN(C(=O)c2nc3ccccc3s2)CC1 | 39% (active) |
| CC(=O)[C@@H](C(=O)N(C)C)n1cnc2c(cnn2-c2cccc(Cl)c2)c1=O | -12% (inactive) |
| CCOC(=O)c1sc(NC(=O)CSc2nnc(CNC(=O)c3ccc(Cl)cc3Cl)n2C)c(C(=O)OCC)c1C | 5% (inactive) and -12% (inactive) |
| O=C(Nc1nnc(C2CC2)s1)c1ccccn1 | 90.3% (active) |
| Cc1ccc(S(=O)(=O)Nc2c(S(=O)(=O)c3ccccc3)c3nc4ccccc4nc3n2Cc2ccccc2)cc1 | 34.2% (inactive) |
| CC(C)CC(COCc1ccc(Cl)cc1)N1CCN(C(=O)c2ccc(C(F)(F)F)cc2)CCC1=O (stereo not drawn) | -5.16% (inactive) |
| CCSc1ccc(C(=O)Nc2sc(-c3ccccc3)cc2C(N)=O)cc1 | -22% (inactive) |
| CC(CCC(C)C)=NNc1ccc(S(N)(=O)=O)cc1[N+](=O)[O-] | 42.4% (active) |
| CCOc1ccc2nc(N(CCN(C)C)C(=O)c3ccc(S(=O)(=O)N4CCC(C)CC4)cc3)sc2c1 | 29% (inactive) |
| CCc1nc(-c2ccc(N3CCN(C(=O)c4cc5cccc(OC)c5o4)CC3)nc2)no1 | -1% (inactive) |
| CC(=O)Nc1ccc(C=NNC(=O)c2cccc(S(=O)(=O)N3CCOCC3)c2)cc1 | -5.31% (inactive) |
| O=C(COc1ccc(Cl)cc1Cl)Nc1nnc(C2CCCO2)o1 (stereo not drawn) | 63% (active) |
| C[C@H](O)CN1CCN(C(=O)c2nc3ccccc3s2)CC1 | -1% (inactive) |
| Cc1c(NC(=O)COc2cccc(OCCC(C)C)c2)c(=O)n(-c2ccccc2)n1C | -3% (inactive) |
| COCCCNC(=O)c1ccc2c(c1)ncn2-c1ccccc1OC | -10.8% (inactive) |
| O=C(NCC(F)(F)F)C1CCN(c2cc(-n3cncn3)ncn2)CC1 | 4% (inactive) |
| CC(C)c1nnc(NC(=O)/C=C/c2cccs2)s1 | -6% (inactive) |
| COc1ccc(-c2cc(C3CCN(c4ncccc4[N+](=O)[O-])CC3)[nH]n2)cc1 | 47.3% (active) |

| Structure (SMILES) | inhibition |
| --- | --- |
| CCCCOCCCn1c(NS(=O)(=O)c2ccc3ccccc3c2)c(S(=O)(=O)c2ccc(C)cc2)c2nc3ccccc3nc21 | 59.9% (active) |
| OC(COCc1ccco1)CN1CCN(c2ccccc2)CC1 (stereo not drawn) | -2.32% (inactive) |
| O=C(c1cc2ccccc2o1)N1CCN(C(=O)C2CC2c2ccccc2)CC1 (stereo not drawn) | 2% (inactive) |
| NC(=O)c1ccccc1OCC#CCNS(=O)(=O)Cc1ccc(Cl)cc1 | -1% (inactive) |
| Cc1ccc(NC(=O)CSc2cccc3cccnc23)c(C)c1 | 79.3% (active) |
| O=C(Cn1nc(-n2ccc3ccccc32)ccc1=O)Nc1c[nH]c(=O)[nH]c1=O | -41% (inactive) |
| c1ccc(-c2cn3c(n2)CCc2ccc4cccnc4c2-3)cc1 | 39.4% (active) |
| Cn1cc(S(=O)(=O)Nc2ccc(CC(=O)N3CCOCC3)cc2)cn1 | 6% (inactive) |
| CCn1cc(NC(=O)N2CCc3ccccc32)c2ccccc21 | 40% (active) |
| Cc1ccc(NC(=O)CCc2csc(NC(=O)c3ccc(=O)[nH]c3)n2)cc1Cl | -9% (inactive) |
| FC(F)Sc1ccc(-c2csc(Nc3ccccc3)n2)cc1 | -4% (inactive) |
| COc1ccccc1NC(=O)CC(C)=NNC(=O)c1ccccn1 | -3.2% (inactive) |
| COC(=O)c1ccc(C=NN2C(C)CCCC2C)cc1 (stereo not drawn) | 14.5% (inactive) |
| O=C(c1ccc(S(=O)(=O)N2CCCCC2)cc1)N(c1cccc(Cl)c1)C1C=CS(=O)(=O)C1 (stereo not drawn) | -8% (inactive) |
| O[C@H](COc1cccc(Oc2ccccc2)c1)CN1CCN(c2ccccc2)CC1 | 31% (active) |
| CCC(=O)Nc1c(C)nc2scc(C)n2c1=O | 13% (inactive) |
| COc1cc(NC(=O)CSc2nccn3nc(-c4ccc(Cl)cc4)cc23)cc(OC)c1 | 3% (inactive) |
| O=C1C(=O)N(CN2CCN(C(c3ccccc3)c3ccccc3)CC2)c2ccccc21 | -1% (inactive) |
| CCCCN(C1CCS(=O)(=O)C1)S(C)(=O)=O (stereo not drawn) | 10% (inactive) |
| CCSc1ccccc1C(=O)N1CCN(c2ncnc3c2nnn3C)CC1 | -12% (inactive) |
| Cc1ccc(NC(=O)C2CCCN2S(=O)(=O)c2cccc3cccnc23)c(C)c1 (stereo not drawn) | -5.79% (inactive) |
| COC(=O)c1ccccc1NC(=O)c1snnc1C | -11% (inactive) |
| O=C(Oc1ccccc1[N+](=O)[O-])N(c1ccccc1)c1ccccc1 | 39% (active) |
| CCCn1c(=N)n(CC(=O)c2ccc(Cl)c(Cl)c2)c2ccccc21 | -3.72% (inactive) |

| Structure (SMILES) | inhibition |
| --- | --- |
| O=C1CCCC(=O)N1CCS(=O)(=O)N1CCC(c2nnc(-c3ccco3)s2)CC1 | -4% (inactive) |
| Cc1cccc(-n2cnc(C(=O)NNC(=S)Nc3ccccc3)c2)n1 | 66.5% (active) |
| NC(=O)CSc1ccc2nnc(-c3ccccn3)n2n1 | 72% (active) |
| CSc1ccc(-c2ccccn2)nn1 | 148% (active) |
| COc1ccc(F)cc1S(=O)(=O)Nc1ccc2c(c1)CCCN2S(=O)(=O)c1ccccc1 | 1% (inactive) |
| O=[N+]([O-])c1cc(C(F)(F)F)ccc1NN=C1CCCC1 | 43.5% (active) |
| Cc1nc2nc(COc3ccccc3)[nH]n2c(=O)c1C | -10.1% (inactive) |
| Cn1nc(CNS(=O)(=O)/C=C/c2ccccc2)c2c1CCCC2 | -3% (inactive) |
| COC(=O)C1CCN(C(=O)C(=O)c2c[nH]c3ccccc23)CC1 | 6% (inactive) |
| Cc1cc(C)c2nc(N(CCCn3ccnc3)C(=O)c3ccco3)sc2c1 | 95.7% (active) |
| O=C(c1ccc([N+](=O)[O-])o1)N1CCN(c2ncnc3c2nnn3-c2cccc(F)c2)CC1 | -10% (inactive) |
| COC(=O)/C=C1\SC(=NNC(=O)c2ccccc2)NC1=O | -6.67% (inactive) |
| Cc1ccc(NC(=O)C(=O)NC[C@](C)(O)c2cccs2)cc1C | -4% (inactive) |
| Cc1c(N)nc(-c2ccccn2)nc1Cl | 47.3% (inactive) |
| OC(COc1ccc2c(c1)CCC2)CN1CCN(c2cccc(Cl)c2)CC1 (stereo not drawn) | -11% (inactive) |
| Cc1csc(OCC(=O)Nc2ccc(C)c(C)c2)n1 | -9.32% (inactive) |
| CCOc1ccc2nc(N(CCN(C)C)C(=O)c3ccc4ccccc4c3)sc2c1 | 14.2% (inactive) and 45% (active) |
| O=c1[nH]c(=S)[nH]c2sc3c(c12)CCC3 | 18% (inactive) |
| Cc1cc([N+](=O)[O-])c(N2CCC[C@@H]2C(=O)O)c([N+](=O)[O-])c1 | -16.2% (inactive) |
| COC(=O)c1sccc1S(=O)(=O)NCc1ccc(C(=O)c2ccco2)s1 | -24% (inactive) |
| Cc1noc(C)c1CC(=O)NCCn1cnc2ccsc2c1=O | -1% (inactive) |
